Eight compounds from PubChem BioAssay (NCI) can be followed below.

Some test systems named below: K-562 leukemia; MALME-3M melanoma; MDA-MB-231 breast; RXF 393 renal; SF-268 CNS; SF-295 CNS; SF-539 CNS; UACC-257 melanoma; M14 melanoma; HCT-15 colon; HT29 colon; SNB-75 CNS; SNB-19 CNS; U251 CNS; SK-MEL-5 melanoma; UACC-62 melanoma; LOX IMVI melanoma; SK-MEL-28 melanoma; PC-3 prostate; SK-MEL-2 melanoma.
Common to all, as to test: NCI-60 one-dose screen, 48 h (100 = growth as untreated, 0 = no growth, -100 = all killed)
Conditions in all cases: 10 µM unless noted

This is part of a sample that, as a whole, favours compounds with a hit. Of some 83,000 tested, about 20% had one in any assay.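 Treatment: one concentration, 48 hours, 96-well format. Scoring: percent growth, with anything below 10 considered active.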 Unmarked numbers belong to inactive results. The source made the active and inactive calls.

In the case of `Cc1nn(-c2ccccc2)c2c1oc(=O)c1cc(Cl)ccc12`, the growth in the test with K-562 leukemia is 106%; in the test with MALME-3M melanoma, 106%; in the test on MDA-MB-231 breast, 94%; in the test on RXF 393 renal it was 116%; in the test with SF-268 CNS, 90.6%; in the test on SF-295 CNS it was 109%. The growth in the test on SF-539 CNS is 97.9%; in the test with UACC-257 melanoma, 99.7%; in the test on M14 melanoma, 92.6%; in the test on HCT-15 colon, 99.4%; in the test with HT29 colon, 101%; in the test on SNB-75 CNS, 83.7%. Further, the growth is 99.2% in the test with SNB-19 CNS; 105% in the test with U251 CNS; 110% with SK-MEL-5 melanoma; 92.3% in the test with UACC-62 melanoma; 105% in the test on LOX IMVI melanoma; 140% with SK-MEL-28 melanoma.
For `CCCCN(CCCC)CCCOC(=O)c1ccc(N)cc1`, the growth in the test on K-562 leukemia is 96.5%; in the test on MALME-3M melanoma it was 93%; in the test with MDA-MB-231 breast it was 86.8%; in the test on RXF 393 renal it was 92.1%; in the test on SF-268 CNS it was 96.3%; with SF-295 CNS, 84.5%. Besides, the growth in the test with SF-539 CNS was 94.4%; with UACC-257 melanoma, 88%; in the test on M14 melanoma, 93.7%; in the test on HCT-15 colon it was 101%; in the test with HT29 colon, 31.4%; with SNB-75 CNS it was 39.1%. Also, the growth was 88.7% in the test on SNB-19 CNS; 58.5% in the test on U251 CNS; 97.1% in the test with PC-3 prostate; 92.3% in the test on UACC-62 melanoma; 64.2% in the test on LOX IMVI melanoma; 57.5% with SK-MEL-28 melanoma. Moreover, the growth with SK-MEL-2 melanoma was 85.1%.
For the compound `CCOC(=O)C1=C(COCCN)NC(C)=C(C(=O)OC)C1c1ccccc1Cl` (stereo unspecified), the growth in the test on K-562 leukemia was 59.1%; with MALME-3M melanoma it was 74%; in the test on MDA-MB-231 breast it was 17.4%; with RXF 393 renal, 50.9%; in the test with SF-268 CNS, 87%; with SF-295 CNS, 96.2%. Further, the growth is 92.9% in the test with SF-539 CNS; 59% in the test on UACC-257 melanoma; 48.6% in the test with M14 melanoma; 64.6% with HCT-15 colon; 11.4% in the test with HT29 colon; 72.3% in the test on SNB-75 CNS. Besides, the growth in the test with SNB-19 CNS is 102%; in the test with U251 CNS, 52.8%; with PC-3 prostate it was 66.9%; in the test on UACC-62 melanoma, 60.5%; with LOX IMVI melanoma it was 32.3%; in the test with SK-MEL-28 melanoma it was 75.9%. In the test on SK-MEL-2 melanoma, the growth is 90.2%.
For the compound `COc1cc([C@@H]2c3cc4c(cc3C(O[C@@H]3O[C@@H]5CO[C@@H](c6cccs6)OC5[C@H](O)[C@H]3O)C3COC(=O)[C@@H]32)OCO4)cc(OC)c1O` (stereo partly specified), the growth is 4.5% (active) in the test with K-562 leukemia; -28.7% (active) with MALME-3M melanoma; -18.8% (active) in the test on MDA-MB-231 breast; -72.3% (active) in the test on RXF 393 renal; -17.1% (active) with SF-268 CNS; -19.9% (active) in the test on SF-295 CNS. In addition, the growth in the test with SF-539 CNS is -35.5% (active); in the test on UACC-257 melanoma, -19.7% (active); in the test on M14 melanoma, -43.2% (active); in the test with HCT-15 colon, 5.54% (active); with HT29 colon it was -24.8% (active); in the test with SNB-75 CNS, -37% (active). Further, the growth in the test on SNB-19 CNS is 1.98% (active); in the test on U251 CNS, -15.5% (active); in the test with PC-3 prostate, 4.52% (active); with UACC-62 melanoma, -54.3% (active); in the test on LOX IMVI melanoma, -37.3% (active); in the test on SK-MEL-28 melanoma, -29% (active). Further, the growth with SK-MEL-2 melanoma was -47.3% (active).
`CC[C@H](C)C(=O)O[C@H]1C[C@@H](C)C=C2C=C[C@H](C)[C@H](CC[C@@H]3C[C@@H](O)CC(=O)O3)[C@H]21`: the growth in the test with K-562 leukemia was 104%; in the test with MALME-3M melanoma it was 89.7%; in the test on MDA-MB-231 breast, -35.3% (active); in the test on RXF 393 renal it was 97.7%; with SF-268 CNS, 42.7%; with SF-295 CNS, 28.8%. In addition, the growth was 95.9% in the test with SF-539 CNS; 83.5% in the test with UACC-257 melanoma; 59.2% in the test on M14 melanoma; 55.1% with HCT-15 colon; 95.4% with HT29 colon; 58.3% in the test on SNB-75 CNS. The growth was 64.9% in the test with SNB-19 CNS; 25.2% in the test on U251 CNS; 33.9% in the test with PC-3 prostate; 23.7% in the test on UACC-62 melanoma; 25.1% in the test with LOX IMVI melanoma; 90.6% in the test on SK-MEL-28 melanoma. For the same compound, the growth in the test with SK-MEL-2 melanoma was 36.8%.
On to `CC(=O)O[C@H]1C(=O)[C@@]2(C)C([C@H](OC(=O)c3ccccc3)[C@]3(O)C[C@H](OC(=O)[C@H](O)[C@@H](NC(=O)c4ccccc4)c4ccccc4)C(C)=C1C3(C)C)[C@]1(OC(C)=O)CO[C@@H]1C[C@@H]2O` (stereo partly specified), for which the growth with K-562 leukemia was 12.5%; with MALME-3M melanoma, 57.3%; with MDA-MB-231 breast, 17%; in the test with RXF 393 renal it was -17.9% (active); with SF-268 CNS it was 30.2%; in the test on SF-295 CNS it was -8.51% (active). The growth in the test with SF-539 CNS is 13.1%; with UACC-257 melanoma, 45%; with M14 melanoma, 20%; in the test with HCT-15 colon, 23.7%; in the test on HT29 colon, 3.07% (active); in the test on SNB-75 CNS it was -19% (active). The growth was 36.2% in the test on SNB-19 CNS; 13.5% in the test with U251 CNS; 19.7% in the test with PC-3 prostate; 42.5% in the test on UACC-62 melanoma; 44.3% with LOX IMVI melanoma; 57.5% in the test with SK-MEL-28 melanoma. In addition, the growth with SK-MEL-2 melanoma is -5.52% (active).
On to `Cc1cc(N2CCOCC2)nc(N2CCOCC2)n1`, for which the growth in the test with K-562 leukemia is 112%; in the test on MALME-3M melanoma it was 107%; with MDA-MB-231 breast, 114%; in the test with RXF 393 renal it was 118%; with SF-268 CNS, 100%; in the test on SF-295 CNS it was 113%. Besides, the growth with SF-539 CNS is 97.5%; in the test with UACC-257 melanoma, 105%; with M14 melanoma it was 105%; in the test on HCT-15 colon it was 102%; in the test on HT29 colon, 103%; in the test on SNB-75 CNS, 94.4%. The growth in the test with SNB-19 CNS was 99.7%; with U251 CNS, 102%; with SK-MEL-5 melanoma it was 102%; with UACC-62 melanoma, 99%; in the test with LOX IMVI melanoma, 104%; in the test with SK-MEL-28 melanoma, 113%. Besides, the growth in the test with SK-MEL-2 melanoma was 90.6%.
As for `Cc1ccsc1/C=C/C1=NCCCN1C`, the growth in the test on K-562 leukemia was 101%; in the test on MALME-3M melanoma it was 97%; in the test with MDA-MB-231 breast, 99.3%; with RXF 393 renal it was 113%; with SF-268 CNS, 111%; with SF-295 CNS it was 95.6%. For the same compound, the growth was 119% in the test on SF-539 CNS; 110% in the test with UACC-257 melanoma; 100% in the test on M14 melanoma; 109% in the test with HCT-15 colon; 99.3% in the test on HT29 colon; 102% with SNB-75 CNS. The growth in the test with SNB-19 CNS is 104%; with U251 CNS, 100%; in the test with PC-3 prostate it was 90.5%; in the test with UACC-62 melanoma it was 106%; in the test on LOX IMVI melanoma, 95.6%; in the test with SK-MEL-28 melanoma it was 103%. The growth with SK-MEL-2 melanoma was 92.6%.
